Test results from PubChem BioAssay (EPA / NIEHS).
Records with an inconclusive call do not appear. Activity calls are given as the source filed them. Rule for the calls, unless noted: active = hit-call score of the fitted dose curve at least 0.9, where 1 is the maximum; inactive = score below 0.9.

Experiment: CCTE_Harrill_HTTr_CellCount_MCF7: CCTE's Cell Proliferation Assessment for the High-Throughput Transcriptomics (HTTr) Platform, Harrill Lab (AID 2284012; active = hit-call score of the fitted dose curve at least 0.9, where 1 is the maximum;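 note: count of Hoechst-stained nuclei per well by high-content imaging in MCF-7 cells; cells exposed to compound for six hours; intended direction is loss of nuclei count meaning fewer cells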)
Outline: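 Nuclei counting (Hoechst, high content imaging) in MCF-7 after a 6 h treatment at eight concentrations. Activity fitted bidirectionally, DMSO as negative control.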
For CCCc1c(OCCCOc2ccc(OCC(=O)O)cc2)ccc(C(C)=O)c1O, the outcome was “inactive”.
In the case of CCC(C)CCCC(C)(C)O (stereo unspecified), the outcome is reported as “inactive”.
For O=C(O)CN(CCN(CC(=O)O)CC(=O)O)CCN(CC(=O)O)CC(=O)O, the outcome was “inactive”.
With C=C(C)[C@@H]1CC[C@@H](C)C[C@@H]1O the outcome was “inactive”.
With C#C[C@]1(O)CC[C@H]2[C@@H]3CCC4=Cc5oncc5C[C@]4(C)[C@H]3CC[C@@]21C the outcome was “inactive”.
For Cc1cc(C2(c3cc(C)c(O)cc3C)OS(=O)(=O)c3ccccc32)c(C)cc1O, the outcome was “inactive”.
For COc1cc2ncnc(Nc3cccc(Cl)c3)c2cc1OC, the outcome was “inactive”.
In the case of OCCOCCOCCOCCO, the outcome is reported as “inactive”.
For CC(=O)OCCOC(C)=O, the outcome was “inactive”.
For CCN(CC)CCOC(=O)c1ccc(N)cc1, the outcome was “inactive”.
With C=CCOC(=O)CCC1CCCCC1 the outcome was “inactive”.
For COc1cc(C=O)ccc1OC(=O)C(C)C, the outcome was “inactive”.
With CC1(C)[C@H]2CC[C@]1(C)[C@H](O)C2 the outcome was “inactive”.
For c1ccc2c(c1)c1cccc3ccc4cccc2c4c31, the outcome was “inactive”.
In the case of O=[N+]([O-])c1cc(C(F)(F)F)ccc1Cl, the outcome is reported as “inactive”.
With CN(C)C(=N)N=C(N)N the outcome was “inactive”.
In the case of CCCCNC(=O)NS(=O)(=O)c1ccc(C)cc1, the outcome is reported as “inactive”.
For Cc1ccc(C=O)s1, the outcome was “inactive”.
In the case of CC(c1cc2ccccc2s1)N(O)C(N)=O (stereo unspecified), the outcome is reported as “inactive”.
In the case of CC(C)Oc1ccccc1O, the outcome is reported as “inactive”.
For C[C@H]1C[C@@H]2[C@H]([C@@H](O)C[C@@]3(C)[C@H]2CC[C@]3(O)C(=O)CO)[C@@]2(C)C=CC(=O)C=C12, the outcome was “inactive”.
In the case of CCC(=O)OCc1ccccc1, the outcome is reported as “inactive”.
For CCCCCCCCCCCCCC(=O)O, the outcome was “inactive”.
For O=C(O)c1cn(C2CC2)c2cc(N3CCNCC3)c(F)cc2c1=O, the outcome was “inactive”.
In the case of Clc1ccc2c(c1)C(N1CCNCC1)=Nc1ccccc1O2, the outcome is reported as “inactive”.
For C=O, the outcome was “inactive”.
In the case of CCCCCCCCCC=O, the outcome is reported as “inactive”.
In the case of CC(C)=CCCC(C)=CCCC(C)=CCO, the outcome is reported as “inactive”.
In the case of CN1[C@@H]2CC(OC(=O)[C@H](CO)c3ccccc3)C[C@H]1[C@@H]1O[C@@H]12 (stereo partly specified), the outcome is reported as “inactive”.
For CC1CCC2CC1C2(C)C (stereo unspecified), the outcome was “inactive”.

Experiment: CCTE_Shafer_MEA_acute_burst_duration_mean: CCTE's Neural Acute Assay for Mean Burst Duration, Shafer Lab (AID 2284014);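 note: hits are decreases in mean burst duration relative to DMSO controls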
Outline: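 Primary rat cortical neurons on 16-electrode MEA wells, treated on DIV 13 or 15 with compound (0.03-40 uM; ≥3 wells each). 40-min baseline and 40-min exposure recordings at 37 C; percent change in mean burst duration per well versus DMSO.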
With Cc1cc(C2(c3cc(C)c(O)cc3C)OS(=O)(=O)c3ccccc32)c(C)cc1O the outcome was “inactive”.
In the case of C=CCOC(=O)CCC1CCCCC1, the outcome is reported as “inactive”.
In the case of COc1cc(C=O)ccc1OC(=O)C(C)C, the outcome is reported as “inactive”.
For CN(C)C(=N)N=C(N)N, the outcome was “inactive”.
For C[C@H]1C[C@@H]2[C@H]([C@@H](O)C[C@@]3(C)[C@H]2CC[C@]3(O)C(=O)CO)[C@@]2(C)C=CC(=O)C=C12, the outcome was “inactive”.
For CCC(=O)OCc1ccccc1, the outcome was “inactive”.

Experiment: CCTE_Shafer_MEA_acute_per_burst_spike_number_mean: CCTE's Neural Acute Assay for Average Number of Spikes Per Burst, Shafer Lab (AID 2284015);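 note: hits are decreases in mean spikes per burst versus baseline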
Outline: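 Rat primary cortical neurons on 48-well MEAs (DIV 13 or 15) were treated with 0.03-40 uM compound at 37 C. Mean spikes per burst over 40 min were recorded before and after exposure and expressed as percent change from baseline, relative to DMSO.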
For Cc1cc(C2(c3cc(C)c(O)cc3C)OS(=O)(=O)c3ccccc32)c(C)cc1O, the outcome was “inactive”.
With C=CCOC(=O)CCC1CCCCC1 the outcome was “inactive”.
In the case of COc1cc(C=O)ccc1OC(=O)C(C)C, the outcome is reported as “inactive”.
With CN(C)C(=N)N=C(N)N the outcome was “inactive”.
In the case of C[C@H]1C[C@@H]2[C@H]([C@@H](O)C[C@@]3(C)[C@H]2CC[C@]3(O)C(=O)CO)[C@@]2(C)C=CC(=O)C=C12, the outcome is reported as “inactive”.
For CCC(=O)OCc1ccccc1, the outcome was “inactive”.

Experiment: CCTE_Shafer_MEA_acute_interburst_interval_mean: CCTE's Neural Acute Assay for Mean Interburst Interval, Shafer Lab (AID 2284016);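 note: percent change of mean interburst interval versus each well's own pre-dose baseline; curves fitted for decrease in interburst interval relative to DMSO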
Outline: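 Rat primary cortical neurons on 48-well MEAs at DIV 13 or 15 were exposed acutely to 0.03-40 uM. Spikes detected at 8x rms noise, 37 C. Mean interburst interval from 40 min recordings expressed as percent change from 40 min pre-treatment baseline.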
In the case of Cc1cc(C2(c3cc(C)c(O)cc3C)OS(=O)(=O)c3ccccc32)c(C)cc1O, the outcome is reported as “inactive”.
In the case of C=CCOC(=O)CCC1CCCCC1, the outcome is reported as “inactive”.
For COc1cc(C=O)ccc1OC(=O)C(C)C, the outcome was “inactive”.
In the case of CN(C)C(=N)N=C(N)N, the outcome is reported as “inactive”.
For C[C@H]1C[C@@H]2[C@H]([C@@H](O)C[C@@]3(C)[C@H]2CC[C@]3(O)C(=O)CO)[C@@]2(C)C=CC(=O)C=C12, the outcome was “inactive”.
With CCC(=O)OCc1ccccc1 the outcome was “inactive”.

Experiment: CCTE_Shafer_MEA_acute_burst_percentage_mean: CCTE's Neural Acute Assay for Percentage of Spikes in a Burst, Shafer Lab (AID 2284017)
Outline: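 Primary rat cortical neurons on 48-well MEA plates, treated on DIV 13 or 15 at 0.03-40 uM. Spikes detected at 8x rms noise at 37C; percent change from 40-min baseline to 40-min post-dose recording, fitted versus DMSO.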
In the case of Cc1cc(C2(c3cc(C)c(O)cc3C)OS(=O)(=O)c3ccccc32)c(C)cc1O, the outcome is reported as “inactive”.
For C=CCOC(=O)CCC1CCCCC1, the outcome was “inactive”.
For COc1cc(C=O)ccc1OC(=O)C(C)C, the outcome was “inactive”.
In the case of CN(C)C(=N)N=C(N)N, the outcome is reported as “inactive”.
For C[C@H]1C[C@@H]2[C@H]([C@@H](O)C[C@@]3(C)[C@H]2CC[C@]3(O)C(=O)CO)[C@@]2(C)C=CC(=O)C=C12, the outcome was “inactive”.
In the case of CCC(=O)OCc1ccccc1, the outcome is reported as “inactive”.

Experiment: CCTE_Shafer_MEA_acute_burst_percentage_std: CCTE's Neural Acute Assay for Standard Deviation of Burst Percentage, Shafer Lab (AID 2284018);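 note: fitted in the negative direction so actives lower burst percentage SD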
Outline: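 Primary rat cortical neurons on 16-electrode MEA wells were recorded 40 min at baseline (DIV 13 or 15), then 40 min after compound (0.03-40 uM), at 37 C. Well value is SD across electrodes of spikes-in-bursts/total spikes; endpoint is percent change, DMSO-referenced.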
For Cc1cc(C2(c3cc(C)c(O)cc3C)OS(=O)(=O)c3ccccc32)c(C)cc1O, the outcome was “inactive”.
With C=CCOC(=O)CCC1CCCCC1 the outcome was “inactive”.
For COc1cc(C=O)ccc1OC(=O)C(C)C, the outcome was “inactive”.
In the case of CN(C)C(=N)N=C(N)N, the outcome is reported as “inactive”.
In the case of C[C@H]1C[C@@H]2[C@H]([C@@H](O)C[C@@]3(C)[C@H]2CC[C@]3(O)C(=O)CO)[C@@]2(C)C=CC(=O)C=C12, the outcome is reported as “inactive”.
For CCC(=O)OCc1ccccc1, the outcome was “inactive”.

Experiment: CCTE_Shafer_MEA_acute_per_network_burst_spike_number_mean: CCTE's Neural Acute Assay for Average Number of Spikes in a Network Burst, Shafer Lab (AID 2284019);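 for AC50: curve fitted for loss of signal so actives reduce spikes per network burst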
Outline: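 Primary rat cortical neurons on 16-electrode MEA wells, DIV 13 or 15, 37 C; 40-min baseline then 40-min recording with compound (0.03-40 uM). Spikes per network burst (total spikes/number of bursts) expressed as percent change from baseline, DMSO reference.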
In the case of Cc1cc(C2(c3cc(C)c(O)cc3C)OS(=O)(=O)c3ccccc32)c(C)cc1O, the AC50 is reported as 25.9 µM (active).
In the case of C=CCOC(=O)CCC1CCCCC1, the outcome is reported as “inactive”.
In the case of COc1cc(C=O)ccc1OC(=O)C(C)C, the AC50 is reported as 3.8 µM (active).
For CN(C)C(=N)N=C(N)N, the outcome was “inactive”.
For C[C@H]1C[C@@H]2[C@H]([C@@H](O)C[C@@]3(C)[C@H]2CC[C@]3(O)C(=O)CO)[C@@]2(C)C=CC(=O)C=C12, the outcome was “inactive”.
With CCC(=O)OCc1ccccc1 the outcome was “inactive”.
